Assay results taken from PubChem BioAssay (Tox21).
Records with an inconclusive call do not appear. Calls of active or inactive are those of the source. Unless noted, the call rests on the fitted dose curve.

Legend:
[1] = Nuclear factor erythroid 2-related factor 2/antioxidant responsive element (Nrf2/ARE) small molecule agonists: qHTS cell viability counter screen in human keratinocytes (AID 1919968; active means well fitted curve in the direction sought with a large enough effect in the repeat runs; an effect the other way counts as inactive or inconclusive; further: nearly all actives have a fitted effect of over 55% in size; further: potency means the concentration at half of the fitted maximal effect)
In short: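 HaCaT ARE reporter line, 1,500 cells/well; 5 h settle, 37 C/5% CO2; cpd in DMSO pinned; 23 h exposure; CellTiter-Fluor, 1 h; fluorescence.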

[2] = biological target: Gonadotropin-releasing hormone receptor (Homo sapiens) (UniProt P30968); experiment: Human gonadotropin-releasing hormone receptor (GnRHR) small molecule agonists, calcium flux assay in GnRHR-HEK293 cells (AID 1920063); further: nearly all actives have a fitted effect of over 35% in size
Sequence of Gonadotropin-releasing hormone receptor (Homo sapiens) (P30968 whole entry, looked up): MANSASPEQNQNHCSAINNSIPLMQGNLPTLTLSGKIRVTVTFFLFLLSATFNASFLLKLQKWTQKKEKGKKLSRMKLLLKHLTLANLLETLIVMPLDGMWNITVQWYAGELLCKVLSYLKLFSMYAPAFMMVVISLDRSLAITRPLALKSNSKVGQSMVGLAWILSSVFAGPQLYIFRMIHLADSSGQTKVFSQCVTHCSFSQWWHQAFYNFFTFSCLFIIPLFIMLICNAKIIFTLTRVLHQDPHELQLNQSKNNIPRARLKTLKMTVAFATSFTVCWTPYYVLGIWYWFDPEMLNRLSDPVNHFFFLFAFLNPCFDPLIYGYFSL
In short: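 GnRHR-HEK293, 1500 cells/well, 18 h 37 C/5% CO2; Ca dye 1 h 37 C; cpd pinned (DMSO), agonist mode; kinetic FL 480/540, 3 min, 1 s reads; 15 conc, n=3.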

[3] = biological target: KiSS-1 receptor (Homo sapiens) (UniProt Q969F8); experiment: Human kisspeptin (KISS1R) small molecule agonists, calcium flux assay in KISS1R-HEK293 cells (AID 1920064; active means well fitted curve in the direction sought with a large enough effect in the repeat runs; an effect the other way counts as inactive or inconclusive)
Sequence of KiSS-1 receptor (Homo sapiens) (Q969F8 whole entry, looked up): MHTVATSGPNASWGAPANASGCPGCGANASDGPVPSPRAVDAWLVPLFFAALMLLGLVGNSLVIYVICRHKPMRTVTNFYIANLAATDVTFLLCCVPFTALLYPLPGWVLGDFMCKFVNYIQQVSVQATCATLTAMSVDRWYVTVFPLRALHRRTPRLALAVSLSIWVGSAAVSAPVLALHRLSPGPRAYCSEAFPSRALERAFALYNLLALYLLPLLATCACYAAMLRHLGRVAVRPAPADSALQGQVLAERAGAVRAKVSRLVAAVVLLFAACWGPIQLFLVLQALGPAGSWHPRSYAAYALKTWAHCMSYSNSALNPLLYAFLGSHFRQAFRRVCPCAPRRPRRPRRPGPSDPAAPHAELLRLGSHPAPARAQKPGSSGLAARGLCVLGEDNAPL
In short: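 Stable human KISS1R HEK293 line; 18 h plating, 37 C/5% CO2; calcium dye 1 h 37 C; compound pin transfer; kinetic fluorescence Ex/Em 480/540, 3 min.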

[4] = G protein-coupled receptor (GPCR) small molecule agonists, calcium flux assay: HEK293 wild type cell line counter screen (AID 1920065)
In short: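 Kinetic fluorescence at Ex/Em 480/540, recorded every second over 3 min, served as the read-out after compound addition. Each compound was tested at 15 concentrations in triplicate on cells pre-loaded with calcium dye for 1 h.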

[5] = p53 small molecule agonists, cell-based qHTS assay with rat liver microsomes (AID 1963578)
In short: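 Metabolic activation is supplied by rat liver microsomes with NADPH (each 0.5 mg/mL final). p53RE-bla cells incubate with compound 16 h at 37 C; reporter activity is measured by LiveBLAzer fluorescence.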

[6] = p53 small molecule agonists, cell-based qHTS assay with human liver microsomes: qHTS cell viability counter screen (AID 1963579); further: nearly all actives have a fitted effect of over 45% in size
In short: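 After the 460/530 nm beta-lactamase read, CellTiter-Glo was added to the same wells and luminescence measured after 30 min at room temperature, giving viability of p53RE-bla cells treated 16 h with compounds plus microsomes and NADPH.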

[7] = p53 small molecule agonists, cell-based qHTS assay with rat liver microsomes: qHTS cell viability counter screen (AID 1963580); further: nearly all actives have a fitted effect of over 45% in size
In short: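 p53RE-bla HCT-116 cells were exposed 16 h at 37 C to compounds with rat liver microsomes (0.5 mg/mL) and NADPH (0.5 mg/mL). Viability was measured in the same wells as ATP content by CellTiter-Glo luminescence.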

[8] = p53 small molecule agonists, cell-based qHTS assay: qHTS cell viability counter screen (AID 1963581); further: nearly all actives have a fitted effect of over 45% in size
In short: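 HCT-116 p53RE-bla cells, 4,000/well, plated 5 h before compound pin transfer; 16 h at 37 C; bla substrate 2 h RT; then CellTiter-Glo, 30 min RT, luminescence.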

[9] = biological target: 5-hydroxytryptamine receptor 2A (Homo sapiens) (UniProt P28223); experiment: 5-hydroxytryptamine receptor 2A (HTR2A) small molecule agonists, cell-based qHTS assay (AID 1963587); further: nearly all actives have a fitted effect of over 30% in size
Sequence of 5-hydroxytryptamine receptor 2A (Homo sapiens) (P28223 whole entry, looked up): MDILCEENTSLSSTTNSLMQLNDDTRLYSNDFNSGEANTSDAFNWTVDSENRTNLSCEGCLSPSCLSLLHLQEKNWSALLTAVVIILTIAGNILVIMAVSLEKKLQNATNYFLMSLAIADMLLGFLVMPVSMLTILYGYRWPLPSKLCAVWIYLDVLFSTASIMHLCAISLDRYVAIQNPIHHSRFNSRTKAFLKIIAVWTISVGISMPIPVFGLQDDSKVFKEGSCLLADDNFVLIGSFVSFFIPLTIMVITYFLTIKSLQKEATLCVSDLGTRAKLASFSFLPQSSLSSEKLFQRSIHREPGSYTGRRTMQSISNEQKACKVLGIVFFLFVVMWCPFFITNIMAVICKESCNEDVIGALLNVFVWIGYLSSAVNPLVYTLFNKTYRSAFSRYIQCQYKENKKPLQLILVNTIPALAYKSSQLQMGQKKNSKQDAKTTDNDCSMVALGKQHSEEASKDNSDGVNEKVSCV
In short: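 CHO cells stably expressing human HTR2A, plated 18 h, loaded with calcium dye 1 h at 37 C. Agonist mode: compounds added and intracellular calcium fluorescence recorded kinetically for 2 min at 1 sec intervals.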

[10] = biological target: Muscarinic acetylcholine receptor M1 (Homo sapiens) (UniProt P11229); experiment: Cholinergic receptor muscarinic 1 (CHRM1) small molecule antagonists, cell-based qHTS assay (AID 1963588); further: nearly all actives have a fitted effect of over 40% in size
Sequence of Muscarinic acetylcholine receptor M1 (Homo sapiens) (P11229 whole entry, looked up): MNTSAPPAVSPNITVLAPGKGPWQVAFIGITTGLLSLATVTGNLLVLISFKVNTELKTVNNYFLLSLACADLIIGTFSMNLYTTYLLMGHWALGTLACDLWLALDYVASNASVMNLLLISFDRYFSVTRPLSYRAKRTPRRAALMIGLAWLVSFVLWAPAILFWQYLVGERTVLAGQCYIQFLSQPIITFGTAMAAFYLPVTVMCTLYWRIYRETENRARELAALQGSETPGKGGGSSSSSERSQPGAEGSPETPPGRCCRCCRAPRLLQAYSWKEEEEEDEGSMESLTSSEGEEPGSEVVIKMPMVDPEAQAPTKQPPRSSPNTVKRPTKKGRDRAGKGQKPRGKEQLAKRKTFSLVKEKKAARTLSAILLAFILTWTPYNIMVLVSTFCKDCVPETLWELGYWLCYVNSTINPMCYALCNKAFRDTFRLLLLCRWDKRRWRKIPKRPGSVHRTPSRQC
In short: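 CHRM1-CHO calcium-flux assay, antagonist mode. Cells were seeded 18 h, dye-loaded 1 h at 37 C and given compound for 5 min at RT, then acetylcholine was added at 50nM. FDSS fluorescence was read 3 min; 15 concentrations, three runs.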

[11] = biological target: Muscarinic acetylcholine receptor M1 (Homo sapiens) (UniProt P11229); experiment: Cholinergic receptor muscarinic 1 (CHRM1) small molecule agonists, cell-based qHTS assay (AID 1963589); further: nearly all actives have a fitted effect of over 35% in size
In short: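 Human M1 in stable CHO line; 18 h plating, 1 h dye load 37 C; cpd added (agonist mode); Ca2+ fluorescence kinetic read, 1 s intervals; 15 conc, 3 runs.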

[12] = cAMP Responsive Elements (CRE) small molecule agonists, cell-based qHTS assay (AID 1963590)
In short: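 HEK 293T CRE-bla, 2,000 cells/well, 18 h preincubation 37 C/5% CO2; cpds (DMSO) pinned, 3 h; LiveBLAzer B/G FRET substrate, 2 h RT.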

[13] = cAMP Responsive Elements (CRE) small molecule antagonists, cell-based qHTS assay (AID 1963591; active means well fitted inhibition curve with a large enough effect in the signal ratio in the repeat runs, not every such curve was filed as active; the % refers to the signal ratio)
In short: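 Beta-lactamase reporter read by FRET substrate (LiveBLAzer B/G) after 2 h at room temperature. CRE-bla HEK293T cells had received compound plus 0.25 uM (final) NKH477 for 3 h at 37 °C.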

[14] = biological target: Beta-2 adrenergic receptor (Homo sapiens) (UniProt P07550); experiment: Adrenergic beta2 receptor (ADRB2) small molecule antagonists, cell-based qHTS assay (AID 1963592); further: series mostly up to about 92 µM; nearly all actives have a fitted effect of over 50% in size
Sequence of Beta-2 adrenergic receptor (Homo sapiens) (P07550 whole entry, looked up): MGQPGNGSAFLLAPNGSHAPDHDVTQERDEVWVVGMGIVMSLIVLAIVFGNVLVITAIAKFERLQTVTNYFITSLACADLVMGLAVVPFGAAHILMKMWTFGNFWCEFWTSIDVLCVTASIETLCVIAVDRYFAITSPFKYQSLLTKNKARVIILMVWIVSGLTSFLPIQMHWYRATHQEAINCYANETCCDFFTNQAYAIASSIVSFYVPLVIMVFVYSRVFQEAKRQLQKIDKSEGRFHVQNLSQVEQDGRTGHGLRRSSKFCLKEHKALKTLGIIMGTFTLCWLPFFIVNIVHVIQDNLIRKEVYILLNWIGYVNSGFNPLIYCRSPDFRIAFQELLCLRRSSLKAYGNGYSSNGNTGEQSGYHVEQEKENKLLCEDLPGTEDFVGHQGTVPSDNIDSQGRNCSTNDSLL
In short: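 Cells (CHO, stable ADRB2 overexpression) incubated 18-20hr at 37C; compounds added from DMSO; agonist mix (1nM isoproterenol, 100uM IBMX, 25uM Ro-20-1724) added; 0.5hr RT; d2-cAMP and anti-cAMP-cryptate added; 1hr RT; 665/615 nm read.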

[15] = biological target: Beta-2 adrenergic receptor (Homo sapiens) (UniProt P07550); experiment: Adrenergic beta2 receptor (ADRB2) small molecule agonists, cell-based qHTS assay (AID 1963593); further: potency means the concentration at half of the fitted maximal effect;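 on activation: CHO cells stably overexpressing human ADRB2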
In short: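 CHO cells stably over-expressing ADRB2 were plated overnight at 37C, then dosed with compounds plus a stimulation mix containing 100uM IBMX and 25uM Ro-20-1724 for 0.5hr at room temperature. cAMP was measured by HTRF competition, 1hr.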

[16] = biological target: D(2) dopamine receptor (Homo sapiens) (UniProt P14416); experiment: Dopamine D2 receptor (DRD2) small molecule agonists, cell-based qHTS assay (AID 1963594); further: nearly all actives have a fitted effect of over 35% in size
Sequence of D(2) dopamine receptor (Homo sapiens) (P14416 whole entry, looked up): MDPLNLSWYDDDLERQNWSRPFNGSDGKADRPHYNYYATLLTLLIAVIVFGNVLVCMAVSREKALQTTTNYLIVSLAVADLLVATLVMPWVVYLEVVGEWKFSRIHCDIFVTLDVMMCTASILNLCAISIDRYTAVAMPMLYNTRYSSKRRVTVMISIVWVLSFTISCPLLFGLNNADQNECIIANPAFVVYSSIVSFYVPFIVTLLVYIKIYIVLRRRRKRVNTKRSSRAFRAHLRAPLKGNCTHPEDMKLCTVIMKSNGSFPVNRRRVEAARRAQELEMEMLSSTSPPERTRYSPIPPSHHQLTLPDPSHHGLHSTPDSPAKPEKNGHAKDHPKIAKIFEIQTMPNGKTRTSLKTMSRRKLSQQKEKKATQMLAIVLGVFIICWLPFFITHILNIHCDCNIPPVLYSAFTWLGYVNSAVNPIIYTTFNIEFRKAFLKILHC
In short: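 HEK293 cells stably expressing human DRD2, pre-treated with PDE inhibitor Ro20-1724 (0.1 mM final) and compound 10 min at room temperature, then stimulated with NKH477 (200nM […]) for 30 min. cAMP read by HTRF (665/620 nm).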

[17] = biological target: D(2) dopamine receptor (Homo sapiens) (UniProt P14416); experiment: Dopamine D2 receptor (DRD2) small molecule antagonists, cell-based qHTS assay (AID 1963595; active means well fitted inhibition curve with a large enough effect in the signal ratio in the repeat runs, with a control signal flat; the % refers to the signal ratio)
In short: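 HEK293 cells stably expressing DRD2 were preincubated with 0.1 mM Ro20-1724, then with compound for 10 min at room temperature. Cells were stimulated with 200 nM NKH477 plus 12 nM quinpirole for 30 min, and cAMP was read by HTRF.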

[18] = biological target: 5-hydroxytryptamine receptor 2A (Homo sapiens) (UniProt P28223); experiment: 5-hydroxytryptamine receptor 2A (HTR2A) small molecule antagonists, cell-based qHTS assay (AID 1963586); further: nearly all actives have a fitted effect of over 45% in size; further: potency means the concentration at half of the fitted maximal effect
In short: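 Antagonist-mode intracellular calcium assay: DOI (4 nM) added after 5 min compound pre-incubation at room temperature to dye-loaded HTR2A-CHO cells. Fluorescence followed for 3 min, sampled every second.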

[19] = p53 small molecule agonists, cell-based qHTS assay (AID 1963582; active means well fitted activation curve with a large enough effect in the signal ratio in the repeat runs, not every such curve was filed as active; the % refers to the signal ratio)
In short: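 Reporter line: p53RE-bla. Pre-incubation 5 h, 37 C, 5% CO2; compound (DMSO, pin tool) 16 h, 37 C; B/G FRET substrate 2 h RT; fluorescence intensity read.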

Measured: Potency

O=C(O)Cn1cnnn1
not listed: [18] | [19]
inactive: all other assays above

Cc1ccccc1S
not listed: [5] | [15] | [19]
inactive: all other assays above

CC(=O)OC(C)OC(C)=O
not listed: [10] | [15]
inactive: all other assays above

CCCCCCCCCCCCCCCC(=O)OC/C=C(C)/C=C/C=C(C)/C=C/C1=C(C)CCCC1(C)C
not listed: [15] | [19]
inactive: all other assays above

CC1CCC(CO)CC1 (stereo not drawn)
not listed: [5] | [15] | [19]
inactive: all other assays above

Cc1onc(-c2c(Cl)cccc2Cl)c1C(=O)Cl
not listed: [12] | [18]
inactive: all other assays above

CCCCCCCCCCCCCCCCCCNC(=O)OC1CCN(C(=O)OC[C@H](COC(=O)N(Cc2cccc[n+]2CC)C(=O)c2ccccc2OC)OC)CC1
active: [1] 10.6 µM
not listed: [10] | [12] | [13] | [14] | [15] | [17] | [19]
inactive: all other assays above

Brc1ccccc1-c1ccccc1
active: [18] 17.8 µM
not listed: [7] | [8] | [9] | [14] | [15] | [16]
inactive: all other assays above

O=C(NO)c1ccccc1
active: [15] 20.7 µM
inactive: [1] | [2] | [3] | [4] | [5] | [7] | [11] | [17]

O=c1[nH]sc2ccccc12
active: [1] 24.3 µM
not listed: [6] | [7] | [9] | [12] | [13] | [14] | [16]
inactive: all other assays above

CCN(Cc1ccncc1)C(=O)C(CO)c1ccccc1 (stereo not drawn)
inactive: [1] | [2] | [3] | [4] | [5] | [7] | [8] | [19] | [12] | [14]

C1CCOC1
not listed: [13] | [15] | [16] | [19]
inactive: all other assays above

C=Cc1c(C)c2cc3[nH]c(cc4nc(cc5nc(cc1[nH]2)C(C)=C5CCC(=O)O)C(CCC(=O)O)=C4C)c(C)c3C=C
not listed: [6] | [15] | [16] | [17]
inactive: all other assays above

COc1ccc(C2CNC(=O)C2)cc1OC1CCCC1 (stereo not drawn)
not listed: [6] | [7]
inactive: all other assays above
